In PubChem BioAssay AID2629 (Broad Institute, 2010):
Out of some 320,000 compounds screened, about 1,900 (0.59%) were called active. This is one part of a sample in which actives are shown more often than they occur. Unmarked numbers belong to inactive results. No stated cut-off is given here; in the data, active means inhibition mostly above about 10% (no sharp cut-off); inactive means mostly below about 6.7%.

Each molecule was assayed against Protein LANA1 (Human herpesvirus 8 type P (isolate GK18)) (UniProt Q9QR71) (assay: blockers of LANA interaction with H2A/H2B – biochemical, FP readout, HTS, primary screen (AID 2629)). Details: cell-free LANA-H2A/H2B peptide, fluorescence polarization, hits give high values, concentration not given here.
Chain of Protein LANA1 (Human herpesvirus 8 type P (isolate GK18)) (Q9QR71 whole entry, looked up): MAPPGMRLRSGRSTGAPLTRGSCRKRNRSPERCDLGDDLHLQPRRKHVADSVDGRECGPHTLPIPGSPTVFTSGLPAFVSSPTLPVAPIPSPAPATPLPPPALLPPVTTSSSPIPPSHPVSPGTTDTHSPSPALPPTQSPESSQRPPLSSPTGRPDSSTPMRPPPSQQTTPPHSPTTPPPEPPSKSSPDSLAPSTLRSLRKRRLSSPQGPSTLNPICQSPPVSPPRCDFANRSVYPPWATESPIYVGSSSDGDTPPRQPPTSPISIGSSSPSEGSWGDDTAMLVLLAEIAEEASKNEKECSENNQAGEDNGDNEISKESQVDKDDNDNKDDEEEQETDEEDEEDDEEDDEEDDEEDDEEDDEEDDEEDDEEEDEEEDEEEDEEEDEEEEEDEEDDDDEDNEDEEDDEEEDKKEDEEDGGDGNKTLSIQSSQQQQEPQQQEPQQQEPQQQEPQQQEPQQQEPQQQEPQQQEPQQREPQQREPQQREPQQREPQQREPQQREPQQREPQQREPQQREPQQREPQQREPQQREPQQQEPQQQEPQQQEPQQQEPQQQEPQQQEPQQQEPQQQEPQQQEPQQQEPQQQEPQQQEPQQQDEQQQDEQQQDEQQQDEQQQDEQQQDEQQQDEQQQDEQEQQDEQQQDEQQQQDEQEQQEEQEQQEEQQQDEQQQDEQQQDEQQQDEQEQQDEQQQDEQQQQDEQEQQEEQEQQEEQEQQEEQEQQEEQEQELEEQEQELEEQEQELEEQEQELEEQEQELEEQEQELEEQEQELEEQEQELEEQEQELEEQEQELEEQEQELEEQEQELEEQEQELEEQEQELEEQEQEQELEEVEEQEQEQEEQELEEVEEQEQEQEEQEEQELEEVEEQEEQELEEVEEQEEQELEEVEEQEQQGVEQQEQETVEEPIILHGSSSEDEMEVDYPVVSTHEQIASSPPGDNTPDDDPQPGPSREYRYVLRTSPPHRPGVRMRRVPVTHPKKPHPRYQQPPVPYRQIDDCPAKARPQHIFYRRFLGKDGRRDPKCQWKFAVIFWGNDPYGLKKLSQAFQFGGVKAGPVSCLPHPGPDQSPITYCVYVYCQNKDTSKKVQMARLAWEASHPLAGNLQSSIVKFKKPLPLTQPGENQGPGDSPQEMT

Row | Compound | inhibition
1 | COC(=O)c1ccc(CSc2nncn2C)cc1 | 5.16%
2 | COc1ccc(OCC(=O)Nc2cc(C)c(Cl)cc2OC)c([N+](=O)[O-])c1 | 3%
3 | COc1ccc(NC(=O)NNC(=O)COc2cc(C)c(Cl)c(C)c2)c(OC)c1 | -5.21%
4 | COc1cc(OC)c(OC)cc1CN1CCN(C(=O)c2cccc3ccccc23)CC1 | 0.329%
5 | Cc1ccc(C)c(NC(=O)COC(=O)CSc2ccccc2)c1 | -1.08%
6 | S=c1[nH]nc(Nc2ccccc2)s1 | 6.41%
7 | CC1(C)CCc2nc(SCc3ccccc3)c(C#N)cc2C1 | -3.11%
8 | CCN1C(=O)[C@H]2[C@@H](c3ccc(C)cc3)N3C(=O)N(c4cccc(Br)c4)C(=O)[C@@]3(CC)[C@H]2C1=O | -2.34%
9 | CN(Cc1ccccc1)C(=O)C1CCCN(c2ncnc3c2nc2n3CCCCC2)C1 (centres undefined) | -6.07%
10 | COC(=O)c1cnc(Nc2cc(C)ccc2OC)c2ccccc12 | -2.27%
11 | Cc1nc(C)c2c(c1C(F)(F)F)-c1ccccc1C2(F)F | 11.7% (active)
12 | Cn1c(=O)c(=O)n(C)c2cc(S(=O)(=O)NCCN3CCN(c4ccccc4F)CC3)ccc21 | 2.45%
13 | COC(=O)CNS(=O)(=O)c1ccc(Cc2ccc(S(=O)(=O)NCC(=O)OC)cc2)cc1 | 5.82%
14 | COc1ccc(Cc2cc(-c3ccc(F)cc3)n[nH]c2=O)cc1 | -1.23%
15 | CC(C)C(=O)Nc1ccc2c(c1)oc1ccccc12 | 0.3%
16 | CC[N+](C)(CC)CCC[n+]1c(-c2ccccc2)c2cc(N)ccc2c2ccc(N)cc21 | 37% (active)
17 | CC(C)C1N=C2c3ccccc3N=C(SCC(=O)c3ccc(O)c(O)c3)N2C1=O (centres undefined) | 13.1% (active)
18 | O=C(CNC(=O)OCc1ccccc1)Oc1cc2oc(=O)cc(-c3ccccc3)c2cc1Cl | 22.2% (active)
19 | Cc1ccc(NC(=O)C(C)Sc2nnc(C3CC3)n2C2CC2)cc1S(=O)(=O)N1CCOCC1 (centres undefined) | -1.97%
20 | COc1ccc(NC(=O)CN(C)C(=O)c2cc(C3CC3)nn2-c2ccccc2)cc1 | -290%
21 | COc1ccc(C(=O)OCC(=O)NCCCc2ccccc2)cc1OC | -0.725%
22 | CSCC(NS(=O)(=O)c1ccc(C)cc1)C(=O)O (centres undefined) | 4.08%
23 | Cc1cc(N2C(=O)c3ccc(C(=O)NCc4ccccc4)cc3C2=O)no1 | 0.191%

Row | Compound | inhibition
24 | COCc1ccc(C(=O)N2CCc3c([nH]c4ccccc34)C2c2ccccn2)s1 (centres undefined) | 183% (active)
25 | O=C(Nc1ccccc1)/C(=C\c1ccco1)NC(=O)c1ccco1 | 4.48%
26 | CCOc1ccc(NC(=O)CN(C)C(=O)c2c(C)noc2C)cc1OCC | -1.42%
27 | NNC(=O)C1CC(O)CN1S(=O)(=O)c1ccc(Cl)cc1 (centres undefined) | 18% (active)
28 | CC(C)C[C@H]1CN=C(Nc2ccccc2)N1CC1CCCCC1 | -0.894%
29 | O=C(/C=C/c1ccc(F)cc1)NC(=S)NNC(=O)c1cccnc1 | 1%
30 | CN(Cc1ccc(CNC[C@H]2O[C@@H](n3cnc4c(N)ncnc43)[C@H](O)[C@@H]2O)o1)S(C)(=O)=O | 1.32%
31 | CC1=NN(C(=O)c2ccc(Br)cc2)C(O)(c2ccccc2)C1 (centres undefined) | 15.6% (active)
32 | CCN(CC(=O)NCc1cccs1)C(=O)/C=C/c1ccc(C)cc1 | -0.65%
33 | O=C(NC1CCCCC1)C1CC(=O)N(CCc2ccccc2)C1 (centres undefined) | -0.144%
34 | CN(c1ccccc1)S(=O)(=O)c1ccc(Cl)c(C(=O)OCC(N)=O)c1 | -3.79%
35 | Cn1c(C(=O)OC(C(=O)NC2CCCCC2)c2ccccn2)cc2sccc21 (centres undefined) | -2.12%
36 | CCC(C)c1ccc(NC(=S)NCc2ccccn2)cc1 (centres undefined) | -1.48%
37 | CC(=O)c1cc(C#N)c(SCC(=O)C(C)(C)C)nc1C | -1.09%
38 | Cc1ccc2cc(CCNC(=O)c3ccc4c(c3)OCO4)c(=O)[nH]c2c1 | -1.83%
39 | COc1ccc(S(=O)(=O)Nc2cccc3c2O[C@H](CN(C)S(=O)(=O)c2ccc(OC)cc2)[C@@H](C)CN([C@H](C)CO)C3=O)cc1 | -1.79%
40 | CC(C)(C)C1CCC(C(=O)NCC(c2cccs2)N2CCOCC2)CC1 (centres undefined) | -3%
41 | Cc1ccccc1-n1cc(CNC(=O)CC2C(=O)NCCN2C/C=C/c2ccccc2)cn1 (centres undefined) | -1.56%
42 | CCOC(=O)N1CCN(CC(=O)Nc2cc(C)nn2-c2nc3ccccc3s2)CC1 | 16.1% (active)
43 | Cn1c(SCC(=O)OC2CCCCC2)nnc1-c1ccc(S(=O)(=O)N2CCCC2)cc1 | 5.59%
44 | CC(=O)Nc1ccc(S(=O)(=O)NC2(C(F)(F)F)C(=O)Nc3c2c(=O)[nH]c(=O)n3Cc2ccccc2)cc1 (centres undefined) | -2.71%
45 | CCc1ccc(OCC(=O)NCC(c2ccc(Cl)cc2)N2CCCCC2)cc1 (centres undefined) | -1.04%
46 | N#CC1=C(SCc2ccc(C#N)cc2)N=C(N)C(c2nc(-c3ccccc3)cs2)C12CCCCC2 (centres undefined) | 5.1%

Row | Compound | inhibition
47 | CC(=O)NCC(=O)N1CCCC(C(=O)c2ccc3c4c(cccc24)CC3)C1 (centres undefined) | -1.06%
48 | O=C(Nc1ccccc1C(=O)N1CCCCC1)c1ccco1 | 20.4% (active)
49 | Cc1cccn2c(CN(C)C3CCCc4ccccc43)c(C(=O)N3CCOCC3)nc12 (centres undefined) | 3.32%
50 | C/C(=N/OC(=O)c1ccc(Br)cc1)c1ccc(C)cc1 | 4.46%
51 | Cc1c(C(=O)NCCN(C)C)oc2ccc(S(=O)(=O)N3CCCC3)cc12 | 0.441%
52 | CC1(C)CC(=O)C(C2c3ccccc3S(=O)(=O)c3ccccc32)C(=O)C1 | -4.3%
53 | O=C1COc2ccc(C(=O)COC(=O)C3CC(O)CN3S(=O)(=O)c3ccc(Cl)cc3)cc2N1 (centres undefined) | -4.73%
54 | CCOc1c2ccc(C(=O)NCc3ccc(OC(F)(F)F)cc3)cc2nn1C | -0.924%
55 | C[C@H](CO)N1C[C@H](C)[C@@H](CN(C)S(=O)(=O)c2ccc(F)cc2)Oc2c(NC(=O)Nc3ccccc3)cccc2C1=O | 14.5% (active)
56 | CCN(CCn1cccn1)Cc1nc(-c2ccc(C(=O)OC)cc2)no1 | 0.645%
57 | O=C(CCn1nnc2ccccc2c1=O)N[C@@H](Cc1c[nH]c2ccccc12)C(=O)O | -3.09%
58 | CCSC1=NCCN1C(=O)c1ccc(S(=O)(=O)N(CC)CC)cc1 | 10.9%
59 | O=C(CSc1nc2ccccc2c(=O)n1CCCO)NC1CC1 | 635% [above what the read-out allows, likely interference] (active)
60 | CCCCNc1nc2c(c(=O)[nH]c(=O)n2C)n1CCOc1ccccc1 | -0.364%
61 | Cc1cccc(NS(=O)(=O)c2ccc(C)c(C(N)=O)c2)c1 | 2.17%
62 | CCn1c(=O)c2ccccc2n(CC(=O)N2CCCc3ccccc32)c1=O | 0.719%
63 | CCOc1ncccc1C(=O)OCC(=O)NC1CC1 | -3.51%
64 | O=C(c1cn2ccccc2n1)N1CCc2c([nH]c3ccccc23)C1c1ccccn1 (centres undefined) | 2.75%
65 | CSCCC(NS(=O)(=O)c1ccc(C)cc1)C(=O)NCCc1c[nH]c2ccccc12 (centres undefined) | -5.03%
66 | COc1ccc(-c2onc3ccc(C(C)=O)cc23)cc1 | 26.3% (active)
67 | O=C(c1ccc2c(c1)OCO2)N1CCN(C(=O)c2ccco2)CC1 | -0.585%
68 | Cc1cc(C=O)c(C)n1-c1ccc(NC2CCCCC2)c([N+](=O)[O-])c1 | 5.17%
69 | COc1cccc(N(C(=O)c2ccn[nH]2)C2(C(=O)Nc3c(C)cccc3C)CCCCC2)c1 | 83.6% (active)

Row | Compound | inhibition
70 | O=C(Cn1nnc2ccccc2c1=O)Nc1cc(C(F)(F)F)ccc1N1CCOCC1 | 15.8% (active)
71 | COCCCNC(=O)C1CC(=O)N(CCc2ccccc2)C1 (centres undefined) | 0.409%
72 | C=CCC[C@@H](Cc1ccc(F)cc1)C(=O)OC[C@@H](C)NC(=O)[C@H](CC=C)CC(=O)N(CCO)Cc1ccccc1 | -1.37%
73 | COc1ccc(C2N=C(N)N=C(N)N2c2ccccc2)cc1OC (centres undefined) | -6.16%
74 | CN(CC(=O)Nc1ccc(F)c(F)c1F)C(=O)Cn1cnc2c1c(=O)n(C)c(=O)n2C | 1.35%
75 | CC(C)Oc1ccc(C(=O)NC(C)(C)CO)cc1 | 2.55%
76 | CC(C)(C)c1ccc(C(=O)NCc2nnc(SCC(=O)N3CCCc4ccccc43)n2-c2ccccc2)cc1 | 2.13%
77 | COc1ccc(C2C=C(c3ccc(Br)cc3)Nc3nc(NS(C)(=O)=O)nn32)cc1 (centres undefined) | 31.6% (active)
78 | CCN(CC)CCOc1ccc2c(c1)C(=NNC(=O)c1ccccn1)c1cc(OCCN(CC)CC)ccc1-2 | -1.56%
79 | COc1ccc(NC(=O)CSc2nc(N)c(-c3ccccc3)c(=O)[nH]2)cc1 | 12.1% (active)
80 | CCC(C)NC(=O)CSC1=Nc2ccccc2C2=NC(CCC(=O)NCc3ccco3)C(=O)N12 (centres undefined) | 4.12%
81 | O=C(/C=C/Nc1ccccc1)c1cnc(-c2ccccc2)s1 | 0.792%
82 | O=C1CN(c2nc(-c3ccccc3)c3cc(Br)ccc3n2)c2ccccc2N1 | -7.77%
83 | COc1ccc(S(=O)(=O)N(C)C[C@H]2Oc3c(NC(=O)Nc4ccc5c(c4)OCO5)cccc3C(=O)N([C@H](C)CO)C[C@@H]2C)cc1 | 16.9% (active)
84 | COc1ccc(C)cc1NC(=O)CNCc1cccs1 | 0.209%
85 | CCN(C(=O)COC(=O)c1ccccc1O)c1cccc2ccccc12 | 4.86%
86 | C[C@@H](C(=O)Nc1ccc2ccccc2c1)[C@@H]1C[C@@]1(C)[C@@H](NC(=O)c1cccnc1)c1ccccc1 | 1.66%
87 | Cc1ccc(S(=O)(=O)N(CC(O)CN2CCCCC2)c2cccc([N+](=O)[O-])c2)cc1 (centres undefined) | 7.02%
88 | O=C(c1ccccc1)c1cccn1CC(=O)N1CCN(c2ccc(F)cc2)CC1 | 5.58%
89 | O=C(NNC(=O)c1cnccc1C(F)(F)F)c1ccc(Cl)cc1 | 1.78%
